The record followed here is PubChem BioAssay (NCATS).

The structures appear in SMILES notation. Unmarked numbers belong to inactive results. No rule for the calls is given here.
Potency is read from the fitted curve at half-maximal effect.

For the experiment, the system named is HIV-1 nucleocapsid protein NCp7 (binding to TG oligonucleotide). The experiment can be described thus: HIV Nucleocapsid (AID 346).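 Also: potency is for inhibitors that block NC binding and lower polarization.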 Conditions: HIV-1 NC / fluorescein-TGTGTGTG probe, fluorescence polarization. Put shortly:
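Fluorescence polarization readout: labelled TG4xF oligo (10 nM) with 100 nM nucleocapsid protein, high-salt (250mM NaCl) Hepes pH 7.5 buffer containing zinc and fresh reducing agents. Compounds added by pin tool; incubation 1 hr, room temperature.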
A general note: In fluorescence polarisation assays a small probe gives low polarisation when free and higher when bound to something large.
As for `O=C(c1ccco1)N1CCC2(CC1)CCN(c1ccccc1)CC2`, the Potency was > 20 µM.

On to `CN1CCN(c2ccnc(-c3cccnc3)n2)CC1`, for which the Potency is > 20 µM.

Take `CN1CCN(c2nc(-c3cccc(NS(C)(=O)=O)c3)nc3ccccc23)CC1`: the Potency was > 20 µM.

As for `COc1ccc(CNc2ncnc3ccc(-c4ccc(N(C)C)cc4)cc23)c(OC)c1`, the Potency was > 20 µM.

As for `COCCn1c(=O)c(CCc2ccccc2)nc2cnc(N3CCOCC3)nc21`, the Potency was > 20 µM.

With `O=c1cnc2cnc(N3CCOCC3)nc2n1Cc1ccc(F)cc1`, the Potency is 20.6 µM.

As to `O=S(=O)(c1ccccc1)N1CCC2(CCCN(C(c3ccccc3)c3ccccc3)C2)CC1`, the Potency is > 20 µM.

Turning to `Cn1c(=O)c(CCc2ccccc2)nc2cnc(Oc3ccccc3)nc21`, the Potency was > 20 µM.

Take `COc1cccc(Nc2ncc3nc(C)c(=O)n(C)c3n2)c1`: the Potency was > 20 µM.

With `COc1ccccc1-c1cc(NCc2cccc(C)c2)ncn1`, the Potency was > 20 µM.

For `COCCn1c(=O)c(-c2ccc(Cl)cc2)nc2cncnc21`, the Potency was > 20 µM.

As for `Cc1cccc(CNc2ncnc3ccc(-c4ccc5c(c4)OCO5)cc23)c1`, the Potency is > 20 µM.

Regarding `Clc1ccccc1-c1nccc(NCc2cccs2)n1`, the Potency was > 20 µM.

On to `CCNc1ncc2nc(C)c(=O)n(CCC#N)c2n1`, for which the Potency was > 20 µM.

With `COc1cccc(-c2nc(NCc3cccs3)c3ccccc3n2)c1`, the Potency was > 20 µM.

Regarding `Cn1cccc1C(=O)N1CCC2(CC1)CN(c1ccccn1)C2`, the Potency is > 20 µM.

Turning to `COc1ncc2nc(-c3ccccc3)c(=O)n(-c3ccccc3)c2n1`, the Potency was > 20 µM.

As to `COc1ncc2ncc(=O)n(C)c2n1`, the Potency is > 20 µM.

For the compound `COc1ccc(CNc2nc(-c3ccoc3)nc3ccccc23)c(OC)c1`, the Potency is > 20 µM.

On to `N#Cc1cccc(-c2nc(Nc3ccccc3)c3ccccc3n2)c1`, for which the Potency was > 20 µM.

Turning to `COc1ccccc1CNc1ncnc2ccc(-c3c(C)noc3C)cc12`, the Potency was > 20 µM.

Consider `O=C(c1cnccn1)N1CCC2(CC1)CN(c1ncccn1)C2`, for which the Potency was > 20 µM.

Consider `Cc1cnc(CNc2ncncc2-c2ccc(N(C)C)cc2)cn1`, for which the Potency is > 20 µM.

Take `COc1ccc2[nH]cc(CCNc3cc(-c4ccccc4CN(C)C)ncn3)c2c1`: the Potency is > 20 µM.

As to `N#Cc1ccc(CN2CC3(CCN(C(=O)c4cnccn4)CC3)C2)cc1`, the Potency is > 20 µM.

On to `Cc1noc(C)c1C(=O)N1CCC[C@@]2(CCN(c3cccc(-c4ccccc4)c3)C2)C1`, for which the Potency is > 20 µM.

For `CN1CCN(c2ncc3nc(-c4cc(F)cc(F)c4)c(=O)n(-c4ccccc4)c3n2)CC1`, the Potency is > 20 µM.

In the case of `COc1ccc(-c2nc3cnc(N(C)C)nc3n(C[C@H]3CCCO3)c2=O)cc1`, the Potency is > 20 µM.

For `COc1ccccc1CNc1cc(-c2ccccc2C)ncn1`, the Potency was > 20 µM.

For the compound `O=c1c(-c2ccc(F)cc2)nc2cnc(N3CCOCC3)nc2n1Cc1cccs1`, the Potency is > 20 µM.

For `COc1ccc(-c2nc3cnc(N(C)C)nc3n(CCC#N)c2=O)cc1`, the Potency was > 20 µM.

For `O=C(c1cnccn1)N1CCC2(CC1)CN(C(c1ccccc1)c1ccccc1)C2`, the Potency was > 20 µM.

On to `COc1ncc2nc(C)c(=O)n(CCC#N)c2n1`, for which the Potency is > 20 µM.

For `CC(=O)NCCNc1ncncc1-c1ccccc1CN(C)C`, the Potency was > 20 µM.

With `N#Cc1cccc(-c2cc(-n3ccnc3)ncn2)c1`, the Potency was > 20 µM.

With `COc1ccc(-c2nc3cnc(N(C)C)nc3n(-c3ccccc3)c2=O)cc1`, the Potency was > 20 µM.

With `c1cncc(CNc2ccnc(-c3cccnc3)n2)c1`, the Potency is > 20 µM.

`O=c1c(CCc2ccccc2)nc2cnc(N3CCOCC3)nc2n1C[C@H]1CCCO1`: the Potency was > 20 µM.

Turning to `CC(=O)N1CCC2(CC1)CN(Cc1ccc(C#N)cc1)C2`, the Potency is > 20 µM.

With `CN(Cc1ccco1)c1cc(-c2cccnc2)ncn1`, the Potency is > 20 µM.
